# The entries come from a sample that favours hits as a whole.
# Mac1 fbg enh – enhancers of CD11b/CD18 adhesion to fibrinogen, primary screen, K562 cells, luminescence; Integrin beta-2 (Homo sapiens) + Integrin alpha-M (Homo sapiens), P05107+P11215; ATPlite luminescence; activation, % at 10 µM; 93,000 tested, 0.07% active; AID 1499, 2009;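 active means 10 µM primary screen giving 50% or more activity, confirmed by 40% or more on retest at that dose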
# Mac1 fbg inh – inhibitors of CD11b/CD18 adhesion to fibrinogen, primary screen, K562 cells, luminescence. inhibition, % at 10 µM. AID 1497, 2009. ATPlite luminescence; Mn2+ added to activate the integrin. 93,000 tested, 0.54% active. Integrin beta-2 (Homo sapiens) + Integrin alpha-M (Homo sapiens), P05107+P11215;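 active means primary inhibition of 50% or more at 10 µM, then 40% or more on retest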
# FAK inh – FAK kinase inhibitors, primary screen, biochemical; 97,000 tested, 0.84% active; inhibition, %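 (tested at 7 µM)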; biochemical FAK kinase activity assay; Focal adhesion kinase 1 (Homo sapiens), Q05397; in the data active means inhibition above about 19%;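 further: 0% = DMSO and 100% = reference compound high control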
# Target sequence (Q05397 whole entry, looked up): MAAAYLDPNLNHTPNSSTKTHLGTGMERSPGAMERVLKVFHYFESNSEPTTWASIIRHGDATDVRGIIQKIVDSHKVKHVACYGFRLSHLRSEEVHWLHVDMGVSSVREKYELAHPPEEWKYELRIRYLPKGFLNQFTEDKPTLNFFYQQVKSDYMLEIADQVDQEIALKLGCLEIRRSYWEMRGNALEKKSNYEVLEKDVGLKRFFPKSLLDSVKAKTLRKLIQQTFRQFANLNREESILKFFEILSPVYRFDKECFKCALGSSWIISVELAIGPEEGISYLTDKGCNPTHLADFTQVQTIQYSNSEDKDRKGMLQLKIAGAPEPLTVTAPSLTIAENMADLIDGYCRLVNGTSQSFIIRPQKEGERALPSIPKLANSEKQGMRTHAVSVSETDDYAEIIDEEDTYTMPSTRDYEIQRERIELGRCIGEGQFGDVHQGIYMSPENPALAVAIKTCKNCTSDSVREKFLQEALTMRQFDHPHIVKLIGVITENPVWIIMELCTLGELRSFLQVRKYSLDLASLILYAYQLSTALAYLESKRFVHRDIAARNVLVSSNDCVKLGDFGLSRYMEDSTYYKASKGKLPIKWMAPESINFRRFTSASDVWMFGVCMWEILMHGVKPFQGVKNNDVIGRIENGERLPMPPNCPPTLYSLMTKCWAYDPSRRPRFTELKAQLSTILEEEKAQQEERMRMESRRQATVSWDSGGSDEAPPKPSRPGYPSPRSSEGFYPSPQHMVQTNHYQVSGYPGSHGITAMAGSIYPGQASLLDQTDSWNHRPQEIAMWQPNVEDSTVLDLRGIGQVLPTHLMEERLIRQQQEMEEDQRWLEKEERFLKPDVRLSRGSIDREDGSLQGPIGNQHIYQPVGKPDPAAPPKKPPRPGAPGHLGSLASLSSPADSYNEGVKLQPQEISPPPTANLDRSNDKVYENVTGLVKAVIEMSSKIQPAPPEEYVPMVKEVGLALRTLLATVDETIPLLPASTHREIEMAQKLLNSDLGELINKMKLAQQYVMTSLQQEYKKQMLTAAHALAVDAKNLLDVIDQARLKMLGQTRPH
# PTK2B oligo ant – antagonists of Pyk2 self-association, primary screen, Q293 cells, FERM NanoBiT luminescence, HTS | hits give low values | 99,000 tested, 0.83% active | z-score (the deposit names both 25 µM and 10 µM) | Protein-tyrosine kinase 2-beta (Homo sapiens), Q14289;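 active means Z-score of -3 or lower, scaled per plate to the spread of control and sample wells; inactive means z-score above -3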;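 further: negative z-score means lost luminescence so less FERM oligomerization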
# hDAT+cocaine – changed hDAT dopamine uptake under cocaine IC80, either direction, primary screen, cocaine antagonist project, cell-based, LLC-PK1 hDAT, [14C]-dopamine uptake, MLSMR. LLC-PK1 hDAT cells, [14C]-dopamine uptake with cocaine IC80; actives deviate in either direction. B-score at 10 µM. 110,000 tested, 1.3% active;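 active means Z score or B-score, a plate-position-corrected score, falls beyond the plate's 99.7% confidence bounds, in either direction; inactive means both scores lie inside the 99.7% bounds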;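 further: scored against the spread of the other compound wells on the same plate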
# D1 allo mod – D1 CRE-luciferase signal change, two-sided – cell-based, HEK293 D1, dopamine EC30, D1 allosteric modulator project, primary screen | D(1A) dopamine receptor (Homo sapiens), P21728 | dopamine EC30 potentiation; actives deviate in either direction | B-score at 10 µM | 58,000 tested, 5.9% active;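 active means luminescence count or its row- and column-corrected plate score outside the 99.7% band of the plate's sample wells, on either side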
# * hit, by the source's call; · = no result given.
SMILES,Mac1 fbg enh,Mac1 fbg inh,FAK inh,PTK2B oligo ant,hDAT+cocaine,D1 allo mod
CCCNC(=O)CN1C(=O)NC2(CCCc3cc(OC)ccc32)C1=O (configuration not stated),0.3,6.4,-0.4,0.3,0.358,·
CCOC(=O)c1c(C)nc2sc(C(=O)Nc3ccc(C(C)=O)cc3)c(N)c2c1-c1ccc(OC)cc1,26.8,-4.6,0.8,0.15,3.6*,·
COC(=O)c1c(NC(=O)CN2CCN(C(=O)c3ccco3)CC2)c2cc(C)ccc2n1C,2.7,-7.1,-0.8,-0.95,0.148,-2.8*
CC(=O)Oc1ccccc1-c1nc(C)nc(N(C)C(C)=O)n1,-1.4,-9.1,·,-0.54,-2.81*,0.00357
CCOC(=O)CSc1nc(C2CC2)cc(-c2ccc(F)cc2)c1C#N,-0.5,12.1,-6.7,-3.27*,-0.188,·
CCOC(=O)N1CCC(NC(=O)c2cn(-c3ccc(OC)cc3)c(=O)c3ccccc23)CC1,·,·,-10.4,-0.32,2.23*,-0.0584
CCOc1ccc(NC2c3ccccc3C(=O)N2Cc2ccco2)cc1 (configuration not stated),-1.5,30.4,6.3,·,0.919,-0.106
Cc1cccc(OCCCCc2c(C)n[nH]c2C)c1C,-8.0,89.6*,-2.1,-0.82,0.36,-1.37
COc1ccccc1-c1nc(-c2ccccn2)no1,-0.1,10.2,3.5,·,0.965,-7.43*
Cc1ccc(NC(=O)CCCN2C(=O)/C(=C/C=C/c3ccccc3)SC2=S)cc1,16.8,11.3,·,·,·,·
Cc1nn(-c2nc3ccccc3n2Cc2ccccc2)c2c1C(=O)CC(C)(C)C2,4.6,0.3,1.4,-4.03*,0.214,0.511
CCOC(=O)c1sc(NC(=O)CSc2nnc(C(C)C)n2C)nc1C,·,·,-1.1,1.17,1.1,·
O=C(Nc1nc(-c2ccc(Cl)cc2)cs1)NC1CCCCC1,-6.6,89.5,·,·,·,·
CC(C)COc1ccc(C(=O)NCc2ccco2)cc1,0.0,-9.8,0.7,-0.63,-7.84*,0.0651
CC1=NN(Cc2ccccc2)C(=O)C1C(c1ccccc1)C(C#N)C#N (configuration not stated),·,·,-3.6,-3.61*,0.478,·
O=C(CSc1ccc2nnc(-c3ccc(Cl)cc3)n2n1)N1CCCC1,-3.2,-36.0,·,·,0.474,5.64*
Cc1cc(N2CCCC2=O)cc(C)c1S(=O)(=O)NCCOc1ccc(C(C)(C)C)cc1,·,·,3.0,-0.71,-2.77*,·
O=S(=O)(NCCSCc1c(Cl)cccc1Cl)c1ccc2c(c1)OCCO2,-2.6,13.3,-2.1,-4.34*,0.177,·
CS(=O)(=O)N1CCN(c2ccccc2NC(=O)c2ccco2)CC1,·,·,12.7,0.88,0.14,·
O=C(CSc1nc(-c2ccc(F)cc2)cc(C(F)(F)F)n1)Nc1ccc2c(c1)OCO2,-0.5,2.6,·,·,·,·
CC(C)C(=O)Nc1nc(-c2ccccc2)ns1,·,·,-0.5,-0.58,1.69,·
O=C(Cn1c(C(=O)N2CCc3ccccc3C2)cc2sccc21)c1ccccc1,-1.7,-5.5,3.0,-3.99*,-0.0742,0.157
Cc1nc(SCC(=O)N2CCN(c3ccccc3)CC2)c2c(=O)n(C)c(=O)n(C)c2n1,·,·,·,·,·,1.46
CCCC(C)n1[nH]c(=O)cc1N (configuration not stated),·,·,-6.1,1.02,-2.79*,·
CC(Sc1nc2ccccc2n1C)C(=O)NC(c1ccccc1)c1ccccc1 (configuration not stated),·,·,1.5,-4.04*,-0.233,·
SMILES,Mac1 fbg enh,Mac1 fbg inh,FAK inh,PTK2B oligo ant,hDAT+cocaine,D1 allo mod
CC(C)Cn1c(SCC(=O)c2ccc(Cl)s2)nnc1-c1ccco1,4.0,1.2,0.8,1.18,0.835,0.171
O=C(NCCCn1ccnc1)c1ccc(S(=O)(=O)N2CCCCCC2)cc1,·,·,8.2,-0.68,3.08*,·
Cc1ccc(C)c(NC2=NC3(CCCCC3)N=C(N)N2)c1,·,·,-0.8,0.24,0.362,-5.99*
Cc1nc(-c2cccc(S(=O)(=O)N3CC(C)OC(C)C3)c2)cs1 (configuration not stated),1.9,19.1,0.8,-1.44,0.62,1.58
Cc1ccc(N=Nc2c(=O)[nH]n3c(C)cc(C)nc23)cc1,·,·,-2.0,-3.81*,-0.48,·
CN1C[C@H](C(=O)NC2(C)OC3(O)[C@@H]4CCCN4C(=O)[C@H](Cc4ccccc4)N3C2=O)CC2c3cccc4[nH]cc(c34)C[C@H]21 (some centres not stated),·,·,·,·,3.97*,·
C=CCOC(=O)C1=C[C@@H](c2csc3ccccc23)C[C@@H](OCCCCO)O1,·,·,·,·,1.64,·
Cc1ccc(C)c(N2CCN(S(=O)(=O)c3ccc4c(c3)OCCO4)CC2)c1,1.1,12.3,-2.3,-3.92*,1.04,-0.358
CCN1CC2=C(OC(N)=C(C#N)C2c2ccccc2)/C(=C\c2ccccc2)C1 (configuration not stated),1.8,-3.3,3.9,0.77,0.544,·
COc1ccc(-c2nc3cc(NC(=O)c4ccc5c(c4)OCO5)ccc3o2)cc1,31.5,4.6,9.1,0.01,-9.04*,0.389
CC(C)OC(=O)C(C)Oc1ccc(C(=O)NCCc2ccccc2)cc1 (configuration not stated),5.7,-10.8,-0.7,0.78,-7.08*,·
Cc1ccc(NC2=NC3(CCCCC3)N=C(N)N2)c(C)c1,10.9,-4.0,-1.2,0.56,-0.696,-4.11*
CCOC(=O)CSc1nc2c(sc(=S)n2-c2ccccc2OC)c(=O)n1Cc1ccco1,-0.2,0.8,-0.8,-0.4,-4.32*,·
Cn1c(N2CCC(C(N)=O)CC2)nc2c1c(=O)n(Cc1ccc(Cl)cc1)c(=O)n2C,-0.5,4.6,1.5,0.37,1.61,-0.922
COc1ccc(-n2cnnc2SCC(=O)N(C)C2CCS(=O)(=O)C2)cc1 (configuration not stated),12.8,-5.4,0.9,-2.92,-1.86,0.128
CCn1c2ccccc2c2nnc(SCC(=O)c3ccccc3)nc21,3.3,-12.6,-1.7,-0.46,0.827,·
O=C(O)CCC(=O)c1ccc2c(c1)OCCO2,-0.8,-8.6,-2.1,·,-0.216,-0.0698
OC(COc1ccccc1Cl)CN1CCN(CC(O)COc2ccccc2Cl)CC1 (configuration not stated),22.4,1.2,6.9,-0.44,-0.0405,-6.27*
Cc1cc(NCCCn2ccnc2)n2ncc(-c3ccc(Cl)cc3)c2n1,·,·,-4.7,-1.09,4.08*,·
NC(=O)c1ccsc1NC(=O)c1cccs1,·,·,27.6*,·,1.32,2.21

# Screens (PubChem BioAssay)
